Source: PubChem BioAssay (several laboratories)
Most compounds without a hit are left out; they make up all but 1.5% or so of the library.
Cardiac RTF inh – cardiac RTF calcium desensitization. inhibition, % at 7.15 µM. hit rate 0.12% among 340,000. P19429+P45379. IANBD-labeled cardiac RTF, Ca2+ fluorescence;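 active = inhibition above the mean inhibition of all tested compounds plus 3 SD, cut at about 17% in these data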;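 also: assay run at fixed EC70 calcium of 1.6 mM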
IDE act – IDE (human) activation, cell-based; HEK cells, FAbeta-B cleavage, fluorescence polarization; 0% vehicle, 100% cell-free pure enzyme wells; activation, % at 5.96 µM; hit rate 0.073% among 340,000; AID 493087;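 active = activation above the mean of all tested compounds plus 3 SD, set per screening campaign, cut at about 17% in these data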
Target sequence (P14735 whole entry, looked up): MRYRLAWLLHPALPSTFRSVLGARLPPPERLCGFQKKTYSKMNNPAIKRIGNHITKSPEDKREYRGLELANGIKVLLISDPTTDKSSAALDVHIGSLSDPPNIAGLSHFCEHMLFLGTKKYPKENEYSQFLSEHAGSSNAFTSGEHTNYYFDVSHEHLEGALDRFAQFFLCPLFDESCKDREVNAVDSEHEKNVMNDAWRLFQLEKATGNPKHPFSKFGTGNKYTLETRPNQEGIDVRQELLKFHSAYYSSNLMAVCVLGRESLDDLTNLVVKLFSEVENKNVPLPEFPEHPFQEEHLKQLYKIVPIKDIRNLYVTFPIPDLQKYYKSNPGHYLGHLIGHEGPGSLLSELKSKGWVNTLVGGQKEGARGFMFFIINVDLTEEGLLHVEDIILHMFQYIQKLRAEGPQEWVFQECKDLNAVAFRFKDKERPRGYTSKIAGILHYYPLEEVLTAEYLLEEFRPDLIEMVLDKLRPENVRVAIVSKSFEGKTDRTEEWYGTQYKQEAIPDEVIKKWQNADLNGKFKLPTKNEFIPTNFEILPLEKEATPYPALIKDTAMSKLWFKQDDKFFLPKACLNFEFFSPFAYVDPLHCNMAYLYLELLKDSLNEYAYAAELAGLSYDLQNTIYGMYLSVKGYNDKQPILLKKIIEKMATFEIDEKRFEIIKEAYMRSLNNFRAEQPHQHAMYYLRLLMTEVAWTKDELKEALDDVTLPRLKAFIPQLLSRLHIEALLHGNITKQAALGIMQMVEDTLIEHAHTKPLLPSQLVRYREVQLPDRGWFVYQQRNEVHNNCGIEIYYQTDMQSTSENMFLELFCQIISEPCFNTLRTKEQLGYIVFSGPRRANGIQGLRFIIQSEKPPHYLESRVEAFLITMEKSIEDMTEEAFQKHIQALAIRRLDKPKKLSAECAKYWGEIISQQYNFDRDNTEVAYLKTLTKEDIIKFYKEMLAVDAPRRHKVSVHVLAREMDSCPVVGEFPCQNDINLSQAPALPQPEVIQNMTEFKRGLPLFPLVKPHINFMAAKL
IDE cell inh – inhibitors of human insulin-degrading enzyme in cells. HEK cells, FAbetaB cleavage, fluorescence polarization. hit rate 0.41% among 320,000. inhibition, % at 5.59 µM. P14735;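 active = percent inhibition above the average of all tested compounds plus 3 SD, set per screening campaign, cut at about 16% in these data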;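 also: IDE supplied by intact live HEK cells; FP after avidin binding of uncleaved biotin substrate so inhibition keeps polarization high; 0% = DMSO wells and 100% = 60 µM reference IDE inhibitor Ii1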
CRFBP-R2 block – CRF-BP/CRF-R2 complex antagonism | HEK293 CRF-R2/CRF-BP, CRF-induced calcium fluorescence | inhibition, % at 11.8 µM | hit rate 0.59% among 350,000;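 active = inhibition of the ligand-induced calcium signal above about 50% at the single tested concentration, limit read from the data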
CRFBP-R2 agonist – CRF-BP/CRF-R2 complex agonism; hit rate 0.46% among 350,000; activation, % at 13.2 µM; AID 588473; HEK293 CRF-R2/CRF-BP, calcium dye fluorescence (FLIPR); percent of saturating CRF peptide response;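 active = activation of at least 50%, plus an integration ratio under a set limit after plate pattern correction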;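 also: plate controls were neutral control wells without compound for no effect and CRF at EC100 for full effect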
RTF Ca sens act – increases calcium sensitivity of human cardiac regulated thin filaments; IANBD-labeled TnC RTF fluorescence at EC20 calcium; 0% EC20 calcium, 100% full calcium; activation, % at 7.2 µM; P19429+P45379; hit rate 0.24% among 340,000;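 active = activation above the mean over all tested compounds plus 3 SD, cut at about 30% in these data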;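 also: rise in fluorescence read as greater calcium sensitivity of cardiac thin filaments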
IDE cell inh cf – cellular human IDE inhibition, confirmation | shares compounds with IDE cell inh | HEK cells, FAbetaB cleavage, fluorescence polarization | inhibition, % at 5.59 µM | hit rate 51% among 1,200;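 active = mean inhibition across triplicate wells above the cutoff set by the earlier primary insulin-degrading enzyme screen, cut at about 16% in these data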;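 also: 0% = DMSO wells and 100% = 60 µM reference IDE inhibitor Ii1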
HEK cytotox – kills HEK cells in IDE inhibitor counter-screen; inhibition, % at 5.59 µM; shares compounds with IDE cell inh; hit rate 28% among 1,200; HEK293 cytotoxicity, ATP luminescence; in the data active = inhibition above about 22%;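 also: 0% = vehicle wells and 100% = reference cytotoxic drug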
IDE FP artifact – counter-screen for IDE inhibitors: fluorescent artifacts. FP counterscreen for fluorescent artifacts, IDE probe project. shares compounds with IDE cell inh. 30 tested, under 10 active. IC50, µM; call rule not given here
Numbers without * were called inactive; i = inactive; . = no result shown.

SMILES | Cardiac RTF inh | IDE act | IDE cell inh | CRFBP-R2 block | CRFBP-R2 agonist | RTF Ca sens act | IDE cell inh cf | HEK cytotox | others
CC(=Nc1cccc(C)c1)c1sc2ccccc2c1O | -4 | -26 | 16* | -51 | 8 | -10 | 29* | 8
CCOC(=O)CNC(=O)CSc1nc(Cc2cccs2)nc2ccccc12 | 3 | -7 | 4 | 6 | 0 | 7 | . | .
CCSC1=NSC2=NC(=O)/C(=C\c3coc4ccccc4c3=O)C(=N)N12 | i | -65 | 55* | -177 | 185* | 555* | 51* | 6
CCN1CCCc2cc(CN(CCN3CCOCC3)C(=S)Nc3ccc(OC)c(Cl)c3)ccc21 | -10 | 4 | 0 | 7 | 0 | 0 | . | .
CCOC1=C/C(=C/c2c(N)n3nc(S(=O)(=O)CC)sc3nc2=O)C=CC1=O | -11 | -114 | 22* | -49 | 27 | 3 | 112* | 6
COc1ccc(N2C(=O)C3CC(C)=C(C)CC3C2=O)c(OC)c1 (centres undefined) | 0 | -3 | 2 | 10 | 0 | 1 | . | .
C[C@H](NC(=O)[C@H](Cc1ccccc1)NC(=O)c1cc2cc(Cl)ccc2n1C)C(=O)O | -3 | 2 | 2 | -12 | 4 | -1 | . | .
Cc1nc2ccc(C(=O)N3CCCC(CO)(Cc4ccc(F)cc4F)C3)cc2nc1C (centres undefined) | -10 | -2 | -4 | -5 | -1 | -1 | . | .
COCCNC(=O)/C(C#N)=C/c1ccc(N2CCOCC2)o1 | -54 | -16 | 16* | -36 | 42 | 61* | 16 | 7
O=C(COc1ccc2c3c(c(=O)oc2c1)CCC3)N1CCN(c2ccccc2)CC1 | -14 | -13 | 18* | -36 | 2 | -6 | 5 | 7
O=c1c(Cl)c(NCc2ccccc2Cl)cnn1C12CC3CC(CC(C3)C1)C2 | -2 | -30 | 34* | -37 | 1 | 7 | 19* | 40*
CCOC(=O)C1=CC[C@@H](c2ccccc2Cl)N(S(=O)(=O)c2ccc(C)cc2)[C@H]1C(=O)OCC | 10 | 0 | -2 | -1 | -1 | -5 | . | .
NS(=O)(=O)c1ccc(CCNC(=O)c2ccccc2-c2ccccc2)cc1 | -13 | 2 | -2 | 11 | 2 | -4 | . | .
COc1ccccc1-c1ccc(/C=C2/C=C(C)OC2=O)o1 | -10 | -5 | 1 | -5 | 13 | 9 | . | .
Cc1cc(C)c2c(=O)n(CC(=O)NCCCN3CCN(c4ccccc4F)CC3)sc2n1 | . | . | 39* | 20 | 0 | . | 11 | 115*
COc1cc(Cl)c(C)cc1NC(=O)CN1CCN(C(=O)c2cccs2)CC1 | . | . | . | 6 | -1 | . | . | .
CC(=O)N[C@@H]1[C@@H](O)[C@@H]2OC(c3ccccc3)OC[C@H]2O[C@@H]1N=[N+]=[N-] (some centres undefined) | -5 | 3 | -3 | 6 | 0 | -7 | . | .
Cc1nn(CC(=O)N2CCN(c3ccc(Cl)cc3)CC2)c(=O)c2cccn12 | -2 | -3 | 3 | -22 | -4 | 6 | . | .
CCOC(=O)Nc1ccc(C(=O)c2ccncc2)cc1 | -7 | 4 | 1 | 5 | 3 | 1 | . | .
COC(=O)c1ccc(CNC(=O)COC(=O)c2cc(Cl)ccc2O)cc1 | -12 | 2 | -2 | 9 | 0 | 8 | . | .
N#CC1=C(N)SC(N)=C(C#N)C1c1cccc(O)c1 | -63 | -9 | 20* | -27 | 19 | 26 | 6 | 10
O=C(O)c1ccc(NC(=S)NC(=O)c2ccc(-c3ccccc3)cc2)cc1 | -4 | -45 | 4 | 78* | -1 | 17 | . | .
O=C1/C(=C/c2ccc(O)c(O)c2)SC(=S)N1Nc1ccccc1 | 1 | -33 | . | -102 | 35 | -6 | . | .
Cc1ccccc1-n1c(O)c(/C=C/C=Nc2ccccc2)c(=O)[nH]c1=O | -135 | -71 | 66* | -86 | 81* | 124* | 85* | 7
CC(C)OCCCNc1ncnc2c1[nH]c1ccccc12 | 0 | -37 | 13 | 3 | 0 | 0 | . | .
SMILES | Cardiac RTF inh | IDE act | IDE cell inh | CRFBP-R2 block | CRFBP-R2 agonist | RTF Ca sens act | IDE cell inh cf | HEK cytotox | others
CNC(=O)C1CC(=O)N(c2ccc(OCC(=O)Nc3ccc(OC)cc3)cc2)C1 (centres undefined) | -9 | -2 | -1 | 5 | 1 | 1 | . | .
Cc1c(CCC(=O)NCCCn2ccnc2)c(=O)oc2cc3oc4c(c3cc12)CCCC4 | 1 | -50 | 56* | -8 | -3 | -4 | 33* | 22 | IDE FP artifact=>55
CNC(=S)N1CCN(c2nc(-c3ccc(Cl)cc3)cs2)CC1 | 0 | -13 | 18* | -1 | -2 | -2 | 8 | 23*
CCOc1cc(/C=C(/C#N)C(=O)Nc2ccc(O)cc2)cc(Br)c1O | -9 | -58 | 38* | -81 | 96* | 7 | 75* | 57*
CCC(C)(C)C1CCC2(CC1)NC(=O)N(CC(=O)NC(C)CCc1ccccc1)C2=O (centres undefined) | -10 | 3 | . | -29 | 0 | -16 | . | .
COc1ccc(-n2c(O)c(C=Nc3ccccc3)c3ccccc3c2=O)cc1 | -5 | 2 | 2 | -6 | 4 | -2 | . | .
CCCCCCN1C=C/C(=C\C=C(C#N)C#N)c2ccccc21 | 0 | 2 | 4 | 8 | -4 | 0 | . | .
Cc1c(Cl)cccc1N1C(=O)CC(NNC(=O)c2ccc3c(c2)OCO3)C1=O (centres undefined) | -6 | -2 | 2 | -1 | 0 | 1 | . | .
O=C(O)c1cnn(-c2nc(-c3cccc(F)c3)cs2)c1C(F)(F)F | 3 | 8 | -2 | 8 | 1 | 3 | . | .
O=C(Nc1ccc(-c2nc3ccc(NC(=O)c4cccs4)cc3[nH]2)cc1)c1cccs1 | 0 | 3 | 5 | 32 | -1 | -9 | . | .
COc1ccc(NC(=O)COC(=O)c2ccc(Cl)c(S(N)(=O)=O)c2)c([N+](=O)[O-])c1 | -20 | -2 | 8 | 10 | -6 | -7 | . | .
O=C(CCCOc1ccc(Cl)cc1Cl)NCc1ccncc1 | 2 | -22 | 24* | -2 | -1 | 6 | 5 | 13
COc1ccc(O)c(C(=O)c2coc(=N)c(C(=O)Nc3ccc(SC(F)F)cc3)c2)c1 | -3 | -22 | 20* | 7 | 11 | 6 | 38* | 24*
CC(C)[C@H](NC(=O)c1ccc(C(C)(C)C)cc1)C(=O)N1CCN(Cc2ccc3c(c2)OCO3)CC1 | 0 | 1 | 19* | -25 | -1 | -2 | 4 | 53*
